# According to publication PMC5540273 (PLoS ONE, 2017):
# How the values were obtained:
# Conditions in all cases: concentration: 1 μM, replicates: in singlicate; n = 1
# [1] = tested on: T1, RSK1(Kin.Dom.2-C-terminal)
# T1 construct: gene RPS6KA1
# [2] = tested on: T2, RSK2(Kin.Dom.1-N-terminal)
# T2 construct: gene RPS6KA3
# [3] = tested on: T3, RSK2(Kin.Dom.2-C-terminal)
# T3 construct: gene RPS6KA3
# [4] = tested on: T4, RSK3(Kin.Dom.1-N-terminal)
# T4 construct: gene RPS6KA2
# [5] = tested on: T5, RSK3(Kin.Dom.2-C-terminal)
# T5 construct: gene RPS6KA2
# [6] = tested on: T6, RSK4(Kin.Dom.1-N-terminal)
# T6 construct: gene RPS6KA6
# [7] = tested on: T7, RSK4(Kin.Dom.2-C-terminal)
# T7 construct: gene RPS6KA6
# S6K1 = tested on: S6K1
# SBK1 = tested on: SBK1
# SGK2 = tested on: SGK2
# SGK3 = tested on: SGK3
# SGK = tested on: SGK
# SIK2 = tested on: SIK2
# SIK = tested on: SIK
# SLK = tested on: SLK
# SNARK = tested on: T8, SNARK
# T8 construct: gene NUAK2
# SNRK = tested on: SNRK
# SRC = tested on: SRC
# SRMS = tested on: SRMS
# SRPK1 = tested on: SRPK1
# 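Note: KINOMEscan kinase panel screen.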
Structure (SMILES),%Inh [1] [%],%Inh [2] [%],%Inh [3] [%],%Inh [4] [%],%Inh [5] [%],%Inh [6] [%],%Inh [7] [%],%Inh (S6K1) [%],%Inh (SBK1) [%],%Inh (SGK2) [%],%Inh (SGK3) [%],%Inh (SGK) [%],%Inh (SIK2) [%],%Inh (SIK) [%],%Inh (SLK) [%],%Inh (SNARK) [%],%Inh (SNRK) [%],%Inh (SRC) [%],%Inh (SRMS) [%],%Inh (SRPK1) [%]
COc1cccc(C2=C(Nc3cc(Cl)c(O)c(Cl)c3)C(=O)NC2=O)c1 [SB-390767],0,11,37,0,0,0,0,20,0,11,0,0,0,0,13,0,0,0,0,11
COc1nccc(-c2c(-c3ccc(F)cc3)ncn2CCCN2CCOCC2)n1 [SB-282852],11,27,17,0,38,0,36,29,0,36,0,13,0,0,30,0,0,0,0,0
COc1ccc(Nc2nccc(N3CCC(NC(=O)C(C)c4ccc(Cl)cc4)C3)n2)cc1 (stereo not drawn) [GSK1379735],0,5,7,14,0,0,7,2,0,11,0,10,13,0,33,0,48,0,2,39
CCc1ccc(-c2ccc3c(c2)-c2n[nH]cc2S(=O)(=O)N3C)cc1,30,7,52,5,17,1,20,0,0,0,0,0,13,29,0,0,1,0,1,0
Cc1ccccc1Cn1ccn2c(=O)cc(N3CCOCC3)nc12 [GSK2269905],0,9,20,11,0,0,17,0,4,0,2,0,0,0,20,0,0,0,0,24
CSc1ccc(-c2nc3n(c2-c2ccncc2)CCC3)cc1 [SKF-105561],62,0,20,0,35,8,70,0,30,7,6,0,0,0,7,0,18,0,13,2
COc1cccc(CNC(=O)NC2CCN(c3ccnc(Nc4ccc(F)cc4)n3)C2)c1 (stereo not drawn) [GSK1379723],0,9,28,0,0,0,6,0,22,8,0,0,14,0,15,0,0,0,0,33
CNCc1ccc2nc(NC(=O)c3ccc(C(C)(C)C)cc3)cn2c1,8,32,37,1,0,27,7,17,27,12,31,2,4,3,0,34,20,3,0,33
COc1ccc(Nc2nccc(N3CCC(NC(=O)C(C)c4ccc(Cl)cc4)CC3)n2)cc1 (stereo not drawn) [GSK1379812],0,21,99.4,5,3,0,0,0,6,0,0,0,0,54,28,0,0,10,0,10
O=C1NC(=O)C(c2ccc(Cl)cc2)=C1Nc1ccc(O)cc1 [SB-340867],0,13,0,0,0,0,0,0,0,0,6,0,0,0,9,0,0,0,0,18
COC(=O)c1cccc(NC(=O)NC2CCN(c3ccnc(Nc4ccc(F)cc4)n3)C2)c1 (stereo not drawn) [GSK1379725],0,5,0,3,0,0,0,0,17,0,0,0,0,2,0,0,0,0,0,23
Cc1c(Cn2c(C)c(C)n3c(=O)cc(N4CCOCC4)nc23)cccc1C(F)(F)F [GSK2328680],0,0,2,7,0,0,5,0,22,0,0,16,0,0,22,0,0,0,0,6
Fc1ccc(-c2nn3cccc(F)c3c2-c2ccncc2)cc1 [GW475620],24,9,33,7,0,16,78,5,12,11,0,0,12,3,16,0,0,1,0,3
O=C1NC(=O)C(c2ccc(Cl)cc2)=C1Nc1cccc(Cl)c1 [SB-317651],0,23,0,18,23,0,13,36,0,6,0,0,0,0,14,0,0,2,0,0
Cc1ccc(-c2nc(Nc3ccncc3)c3ccccc3n2)s1 [GSK189015],18,7,21,3,12,0,28,0,4,4,47,5,16,0,9,74,3,13,3,38
Cl.Cl.Cl.N#Cc1ccc(CCNc2nccc(-c3cccc(CN4CCNCC4)c3)n2)cc1 [GSK2137462],0,0,0,0,13,0,31,34,24,0,10,0,2,0,6,12,0,15,2,21
COC(=O)c1cccc(NC(=O)NC2CCN(c3ccnc(Nc4ccc(OC)cc4)n3)C2)c1 (stereo not drawn) [GSK1379746],0,0,0,0,0,0,0,14,0,0,0,9,0,0,7,0,0,0,0,0
O=c1cc(N2CCOCC2)nc2n(Cc3cccc(Cl)c3Cl)c3ccccc3n12 [GSK2299009],5,19,53,4,0,0,5,14,28,37,4,31,18,16,39,16,0,0,0,19
CNc1cc(-c2ccc3c(N)n[nH]c3c2)nc(N)n1 [GSK2224810],26,14,0,1,0,37,37,0,7,0,7,0,13,0,0,2,0,0,0,46
FC(F)(F)c1ccccc1-c1cc(-c2c[nH]nc2-c2ccccn2)ccn1 [GW679396],13,0,0,6,0,0,22,0,13,0,1,0,0,0,15,0,0,0,0,3
CC[C@@H]1CO[C@H](C(=O)Nc2ccccc2)CN1c1cc(-c2ccc3c(N)n[nH]c3c2)nc(NC)n1 [GSK2376236],31,0,2,26,16,0,7,0,0,0,9,19,0,0,16,26,5,0,0,32

Structure (SMILES),%Inh [1] [%],%Inh [2] [%],%Inh [3] [%],%Inh [4] [%],%Inh [5] [%],%Inh [6] [%],%Inh [7] [%],%Inh (S6K1) [%],%Inh (SBK1) [%],%Inh (SGK2) [%],%Inh (SGK3) [%],%Inh (SGK) [%],%Inh (SIK2) [%],%Inh (SIK) [%],%Inh (SLK) [%],%Inh (SNARK) [%],%Inh (SNRK) [%],%Inh (SRC) [%],%Inh (SRMS) [%],%Inh (SRPK1) [%]
CCCCc1nn2ncccc2c1-c1ccnc(NC2CC2)n1 [GW684374],28,26,0,0,0,0,32,0,0,0,2,0,0,0,0,9,0,0,0,12
Nc1ncnc2occ(-c3ccc4c(c3)CCN4C(=O)Cc3cc(F)ccc3F)c12 [GSK2645446],0,0,7,0,16,0,15,0,10,0,1,0,0,0,5,7,0,0,0,16
CS(=O)(=O)CCNCc1nc(-c2ccc3ncnc(Nc4ccc(OCc5ccccc5)c(Cl)c4)c3c2)cs1.Cl [GW582764],0,15,2,9,0,0,8,6,23,0,0,11,0,6,14,0,0,0,0,10
COc1ccc(-c2coc3ccc(-c4nnc(C)o4)cc23)cc1,4,0,0,0,8,22,15,0,0,0,0,0,3,0,5,0,0,20,0,9
Cn1cncc1-c1cc2c(Nc3ccc(OCc4ccccc4)cc3)ncnc2cn1 [GW281179],0,0,0,3,0,0,9,3,36,10,0,4,0,0,19,0,0,0,0,18
CC(=O)c1cccc(NC(=O)NC2CCN(c3ccnc(Nc4ccc(F)cc4)n3)C2)c1 (stereo not drawn) [GSK1379710],14,0,30,17,6,0,21,0,5,0,5,18,9,0,2,19,7,0,8,21
COc1ccc(CSc2nnc(-c3ccc4c(c3)CCO4)o2)cc1,0,0,3,0,5,0,17,0,0,0,0,0,0,0,0,0,0,0,0,0
O=C(Nc1n[nH]c2nc(-c3cccs3)c(Br)cc12)C1CCCC1 [SB-743341],0,15,0,0,0,26,0,2,0,0,40,0,0,17,38,34,19,7,0,0
CC(=O)c1c(C)c2cnc(Nc3ccc(N4CCNCC4)cn3)nc2n(C2CCCC2)c1=O,0,0,0,0,0,0,1,0,0,0,5,0,10,0,0,0,8,0,0,32
COC(=O)C(NC(=O)NC1CCN(c2ccnc(Nc3ccc(F)cc3)n2)C1)c1ccccc1 (stereo not drawn) [GSK1379712],18,0,38,0,11,0,7,0,8,8,2,2,3,0,4,5,0,0,0,0
Cc1ccc(NC(=O)Nc2ccc(Cl)c(C(F)(F)F)c2)cc1-c1ccc(C(=O)Nc2ccncc2)cc1 [GSK1398470],3,5,0,9,14,2,22,15,64,0,4,0,26,41,21,4,56,21,0,30
COc1ccc(Nc2nccc(-c3ccc(NC(=O)c4cc5cc(F)ccc5[nH]4)cc3)n2)cc1 [GSK1229496],36,0,20,0,0,20,6,1,17,0,1,0,0,0,0,0,0,0,7,10
O=C(Nc1n[nH]c2nc(-c3ccco3)c(Br)cc12)C1CCN(Cc2ccccc2)C1.O=C(O)[C@H](O)[C@@H](O)C(=O)O (stereo not drawn) [SB-742034],0,35,0,6,0,16,12,23,19,27,24,18,9,52,8,11,0,0,17,28
Nc1nccc(-c2c(-c3ccc(F)cc3)ncn2C2CCN(Cc3ccccc3)CC2)n1 [SB-219980],41,41,0,4,5,30,63,6,35,0,28,2,24,6,0,38,0,0,11,0
COc1ccc(CSc2nnc(-c3ccc4ncsc4c3)o2)cc1C(F)(F)F,0,0,0,0,0,0,9,0,0,0,0,2,0,11,15,0,0,3,0,10
Cc1nccc(-c2c(-c3ccc(F)cc3)ncn2CCCN2CCOCC2)n1.Cl [SB-282975],5,29,44,9,0,22,6,9,29,27,39,27,0,27,32,42,2,26,0,19
Fc1ccc(-c2nc[nH]c2-c2ccncc2)cc1 [SB-217360],47,34,4,0,6,16,87,8,0,0,7,0,0,0,32,0,0,0,34,0
Cc1cnc(N)c(/C=C/c2cncc(C(=O)NCCc3ccc(Cl)cc3Cl)c2)c1.Cl [GSK190937],0,0,2,0,0,0,20,0,19,0,0,0,0,0,0,0,0,0,24,24
Cn1cncc1C(=O)NC1CCN(c2ccnc(Nc3ccc(F)cc3)n2)C1 (stereo not drawn) [GSK1379717],12,5,0,0,12,0,15,7,16,7,0,14,0,0,0,0,0,0,0,100
NS(=O)(=O)c1cccc(N/C=C2\C(=O)Nc3ccc(S(=O)(=O)Cc4c(Cl)cccc4Cl)cc32)c1 [GSK398099],100,6,0,10,0,0,2,0,21,8,5,0,0,0,15,0,0,0,0,19
CNc1nc(-c2ccc3c(N)n[nH]c3c2)cc(N2C[C@@H](C(=O)NC3CCCCC3)OC[C@H]2C)n1 [GSK2375584],19,0,14,9,6,0,20,10,0,0,20,0,0,0,24,30,2,0,0,4
